For 28 compounds, Potency results are on record in PubChem BioAssay (Tox21).

Results filed as inconclusive are left out. Calls of active or inactive are those of the source. Unless noted, calls come from the whole dose curve; as a rule, active = well fitted curve in the direction sought with a large enough effect in the repeat runs; inconclusive = weak or mixed curves; inactive = no such curve, though single readings can be large; an effect the other way counts as inactive or inconclusive.

Experiment [1] in a line: qHTS assay to identify small molecule antagonists of the estrogen related receptor (ERR) signaling pathway from Tox21 library - cell viability counter screen (AID 1224834). Note: nearly all actives have a fitted effect of over 30% in size. Note: potency is the fitted concentration of half-maximal effect. The method, boiled down: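 Viability readout (CellTiter-Fluor fluorescence, 30 min at 37 C) multiplexed with the ERR assay; cells treated 17.5 h at 37 C with compounds delivered in DMSO.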
On the technique in general: Quantitative high-throughput screening tests each substance at several concentrations.

Experiment [2] deals with Luciferin 4-monooxygenase (Photinus pyralis) (UniProt P08659). Nature of the experiment: qHTS assay to identify small molecule inhibitors of firefly luciferase (AID 1224835). Note: nearly all actives have a fitted effect of over 25% in size. Note: potency is the fitted concentration of half-maximal effect. In a few lines: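 Biochemical qHTS: compounds run as interplate titrations against purified firefly enzyme, with D-luciferin and ATP each at its KM concentration. Light output recorded by CCD imaging.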
Luciferin 4-monooxygenase (Photinus pyralis), sequence (P08659 whole entry, looked up): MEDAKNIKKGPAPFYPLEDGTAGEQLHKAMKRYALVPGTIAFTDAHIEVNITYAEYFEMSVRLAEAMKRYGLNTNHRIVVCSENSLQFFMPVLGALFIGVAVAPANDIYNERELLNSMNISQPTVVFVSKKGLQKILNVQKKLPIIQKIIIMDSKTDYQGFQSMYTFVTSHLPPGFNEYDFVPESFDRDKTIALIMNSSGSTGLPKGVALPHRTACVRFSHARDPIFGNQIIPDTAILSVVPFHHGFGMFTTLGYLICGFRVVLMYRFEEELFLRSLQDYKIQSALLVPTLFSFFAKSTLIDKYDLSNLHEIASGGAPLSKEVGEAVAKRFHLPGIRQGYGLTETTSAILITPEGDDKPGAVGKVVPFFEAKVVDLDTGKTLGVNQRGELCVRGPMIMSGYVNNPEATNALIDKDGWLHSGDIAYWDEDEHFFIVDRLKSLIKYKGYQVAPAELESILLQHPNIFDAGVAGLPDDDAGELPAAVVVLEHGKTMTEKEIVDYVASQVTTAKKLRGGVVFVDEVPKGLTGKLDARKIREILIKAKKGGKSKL

Experiment [3] in a line: qHTS assay to identify small molecule agonists of the constitutive androstane receptor (CAR) signaling pathway - cell viability counter screen (AID 1224836). Note: nearly all actives have a fitted effect of over 45% in size. Note: potency is the fitted concentration of half-maximal effect. The method, boiled down:
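HepG2-CYP2B6-hCAR, 2500 cells/well, 4 h pre-incubation; cpd 15 conc + PK11195 0.75 uM final; 23 h, 37 C/5% CO2; CellTiter-Fluor, fluorescence.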

Experiment [4] is described as follows: qHTS assay to identify small molecule antagonists of the constitutive androstane receptor (CAR) signaling pathway - cell viability counter screen (AID 1224837). Note: nearly all actives have a fitted effect of over 45% in size. Note: potency is the fitted concentration of half-maximal effect. The method, boiled down: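 Fluorescence from CellTiter-Fluor served as the viability signal. Human hepatoma HepG2 cells stably bearing hCAR and CYP2B6-2.2kb received compound plus CITCO (50 nM final) for 23 hr.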

Experiment [5] concerns the target Nuclear receptor subfamily 1 group I member 3 (Homo sapiens) (UniProt Q14994). Nature of the experiment: qHTS assay to identify small molecule antagonists of the constitutive androstane receptor (CAR) signaling pathway (AID 1224838).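 Note: HepG2 cells stably expressing hCAR with CYP2B6 luciferase reporter stimulated by CITCO; nearly all actives have a fitted effect of over 40% in size.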 Note: potency is the fitted concentration of half-maximal effect. In a few lines:
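Quantitative HTS in double-stable HepG2-CYP2B6-hCAR cells. After 4 h plating, cells get compound (15 concentrations) and CITCO at 50 nM final, incubate 24 h at 37 C, then ONE-Glo luminescence is read.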

Experiment [6] shares this target. Nature of the experiment: qHTS assay to identify small molecule agonists of the constitutive androstane receptor (CAR) signaling pathway (AID 1224839). Note: nearly all actives have a fitted effect of over 15% in size. Note: potency is the fitted concentration of half-maximal effect. The method, boiled down: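 HepG2-CYP2B6-hCAR cells, 2500/well, 4 h pre-incubation; compounds 15 conc.; PK11195 0.75 uM final; 24 h, 37 C/5% CO2; ONE-Glo luciferase read.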
Experiment [7] is described as follows: qHTS assay to identify small molecule antagonists of the estrogen related receptor signaling pathway with the pleiotropic PPARgamma coactivator (PGC) from Tox21 10K library - cell viability counter screen (AID 1224840; active = well fitted cell-killing curve with a large enough effect in the repeat runs, not every such curve was filed as active; note: nearly all actives have a fitted effect of over 40% in size). The method, boiled down: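 Compounds in DMSO, alongside positive and negative controls, were pinned onto PGC/ERR cells (2,000 per well). Exposure lasted 17.5 hours at 37 C, followed by a 30-minute CellTiter-Fluor incubation and fluorescence reading.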

The nature of experiment [8]: qHTS assay to identify small molecule antagonists of the estrogen related receptor signaling pathway with the pleiotropic PPARgamma coactivator (PGC) from Tox21 10K library (AID 1224841; call rule not given here; note: actives are mostly falling curves and most rising ones were filed inactive; nearly all actives have a fitted effect of over 50% in size; note: potency is the fitted concentration of half-maximal effect). In a few lines: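 Compound exposure ran 18 hours at 37 C in PGC/ERR cells (2,000/well) that had first rested 6 hours in a 37 C/5% CO2 incubator. Luciferase activity was then detected with One-Glo after a 30-minute room-temperature step.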

A short description of experiment [9]: qHTS assay to identify small molecule agonists of the estrogen related receptor signaling pathway with the pleiotropic PPARgamma coactivator (PGC) from Tox21 10K library (AID 1224842). Note: nearly all actives have a fitted effect of over 15% in size. In a few lines: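 PGC/ERR reporter cell line, 2,000 cells per well, incubated 6 h at 37 C before 23 nL compound in DMSO was added. After 18 h at 37 C, One-Glo luminescence read following 30 min at room temperature.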

Nuclear receptor subfamily 1 group I member 3 (Homo sapiens), sequence (Q14994 whole entry, looked up): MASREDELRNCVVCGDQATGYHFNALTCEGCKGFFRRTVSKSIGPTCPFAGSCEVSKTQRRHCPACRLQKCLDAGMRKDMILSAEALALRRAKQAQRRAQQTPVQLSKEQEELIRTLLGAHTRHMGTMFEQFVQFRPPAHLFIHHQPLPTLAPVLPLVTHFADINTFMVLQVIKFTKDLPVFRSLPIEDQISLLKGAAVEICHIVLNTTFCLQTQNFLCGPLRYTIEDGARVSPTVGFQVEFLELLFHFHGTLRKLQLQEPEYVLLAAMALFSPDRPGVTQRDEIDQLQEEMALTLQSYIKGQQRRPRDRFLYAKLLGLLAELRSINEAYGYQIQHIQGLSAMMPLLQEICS

`O=c1c2ccccc2oc2ccccc12`: the Potency result in experiment [1], in experiment [3], in experiment [4], in experiment [5] and in experiment [7] was “inactive” in each case. The Potency is 20000 nM (active) in experiment [2] and 24300 nM (active) in [6].

For the compound `CC1(C)CC(O)CC(C)(C)N1[O]`, the Potency entry in [1], in experiment [2], in [3], in experiment [4], in [5] and in [6] was “inactive” each time.

As to `SCCOCCOCCS`, the Potency entry in experiment [1], in experiment [2], in [3], in experiment [4], in experiment [5] and in experiment [6] was “inactive” each time. Moreover, in experiment [7], the Potency entry was “inactive”.

Turning to `NC(=O)c1cc[n+](CC2=C(C(=O)[O-])N3C(=O)[C@@H](NC(=O)Cc4cccs4)[C@H]3SC2)cc1`, the Potency entry in experiment [1], in experiment [2], in experiment [3], in [4], in experiment [5] and in experiment [6] was “inactive” in each case. For the same compound, in [7], the Potency entry was “inactive”.

Take `CCCCCCCCCCCCCCCCN`: the Potency entry in experiment [1], in experiment [2], in experiment [3], in [4], in experiment [5] and in experiment [6] was “inactive” throughout. Besides, the Potency entry in experiment [7] is “inactive”.

On to `CCCCCCCCOCCCN`, for which the Potency entry in experiment [1], in [2], in experiment [3], in experiment [4], in experiment [5] and in experiment [6] was “inactive” each time. Also, the Potency result in [7] is “inactive”.

As to `C(/C=C/C=C/Nc1ccccc1)=Nc1ccccc1`, the Potency result in [1], in experiment [2], in experiment [3], in experiment [4], in experiment [5] and in [6] was “inactive” in each case. Moreover, the Potency entry in experiment [7] was “inactive”.

Take `COc1cc(CNC(=O)CCCC/C=C/C(C)C)ccc1O`: the Potency result in [1], in [2], in experiment [3], in [4] and in [5] was “inactive” in each case.

Take `Nc1nc(Cl)nc2c1ncn2[C@H]1C[C@H](O)[C@@H](CO)O1`: the Potency entry in experiment [1], in experiment [2], in experiment [3], in experiment [4] and in [6] was “inactive” in each case. In [5], the Potency is 121 nM (active).

In the case of `O=C(c1ccco1)N1CCNCC1`, the Potency result in experiment [1], in experiment [2], in experiment [3], in experiment [4], in experiment [5] and in experiment [6] was “inactive” each time. The Potency result in experiment [7], in experiment [8] and in [9] was “inactive” each time.

As to `OCCOc1cccc(OCCO)c1`, the Potency entry in [1], in experiment [2], in [3], in experiment [4], in experiment [5] and in experiment [7] was “inactive” each time. Also, the Potency entry in experiment [8] and in experiment [9] was “inactive” throughout.

`O=C(O)CCc1nc2ccccc2[nH]1`: the Potency result in experiment [1], in experiment [2], in [3], in experiment [4], in experiment [5] and in experiment [7] was “inactive” each time.

On to `CCCCOC(=O)C(C)Oc1ccc(Oc2ccc(C(F)(F)F)cn2)cc1` (centres undefined), for which the Potency entry in experiment [1], in experiment [2], in [3], in experiment [4], in [6] and in experiment [7] was “inactive” in each case.

As for `C[C@@H](O)[C@H]1C(=O)N2C(C(=O)O)=C(S[C@@H]3CN[C@H](CNS(N)(=O)=O)C3)[C@H](C)[C@H]12`, the Potency entry in experiment [1], in experiment [2], in experiment [3], in experiment [4], in experiment [5] and in experiment [6] was “inactive” each time. Moreover, the Potency result in experiment [7] was “inactive”.

Turning to `CCC(=O)O[C@]1(C(=O)COC)[C@@H](C)C[C@H]2[C@@H]3CCC4=CC(=O)C=C[C@]4(C)C3(F)[C@@H](O)C[C@@]21C` (some centres undefined), the Potency result in experiment [1], in experiment [2], in [3], in [4], in experiment [5] and in [6] was “inactive” each time. The Potency result in experiment [7], in experiment [8] and in experiment [9] was “inactive” throughout.

With `CCCCCCOC(=O)c1ccccc1`, the Potency result in [1], in experiment [3], in experiment [4], in experiment [5], in experiment [6] and in experiment [7] was “inactive” each time. In addition, the Potency result in [8] and in experiment [9] was “inactive” each time. Further, in experiment [2], the Potency is 15900 nM (active).

As for `N#Cc1ccc(CC(=O)c2cccc(C(F)(F)F)c2)cc1`, the Potency entry in experiment [1], in experiment [2], in [3], in [4], in experiment [5] and in experiment [9] was “inactive” in each case.

For `CCC(C)CCCC(C)(C)O` (centres undefined), the Potency result in experiment [1], in [2], in experiment [3], in [4] and in experiment [7] was “inactive” in each case.

Regarding `O=P(c1ccccc1)(c1ccccc1)c1ccccc1`, the Potency result in experiment [1], in experiment [2], in experiment [3], in experiment [4], in [5] and in experiment [7] was “inactive” in each case.

In the case of `CC(C)=CCC[C@H](C)CCO`, the Potency result in [1], in [2], in [3], in experiment [4] and in [7] was “inactive” each time.

`CC(COc1ccccc1)NC(C)C(O)c1ccc(O)cc1` (centres undefined): the Potency entry in [1], in [2], in [3], in experiment [4], in [5] and in [6] was “inactive” in each case. The Potency entry in experiment [7], in experiment [8] and in experiment [9] was “inactive” in each case.

Regarding `CC(C)(O)C(=O)O`, the Potency result in [1], in experiment [2], in [3], in experiment [4], in [5] and in experiment [6] was “inactive” each time. In addition, in [7], the Potency result is “inactive”.

Take `O=[N+]([O-])c1ccc(Cl)cc1Cl`: the Potency entry in experiment [1], in experiment [2], in [3], in experiment [4], in [5] and in [6] was “inactive” throughout. For the same compound, the Potency result in [7] is “inactive”.

`CC(C)C[C@H](NC(=O)[C@H](Cc1ccccc1)NC(=O)c1cnccn1)B(O)O`: the Potency is 84.1 nM (active) in experiment [1]; 298 nM (active) in experiment [3]; 266 nM (active) in experiment [4]; 37.6 nM (active) in experiment [5]; 18.8 nM (active) in [8]. For the same compound, the Potency entry in experiment [2], in [6] and in [9] was “inactive” in each case.

For `Clc1cccc(C(c2ccc3nc[nH]c3c2)n2ccnc2)c1` (centres undefined), the Potency result in [1], in experiment [2], in [3], in experiment [4], in experiment [5] and in [7] was “inactive” throughout.

`O=C(c1ccc(Cl)cc1)c1ccc(Cl)cc1`: the Potency entry in experiment [1], in [2], in experiment [3], in [4], in [5] and in [7] was “inactive” in each case.

In the case of `O=C(O)c1cc(C(=O)O)c(C(=O)O)cc1C(=O)O`, the Potency result in [1], in [2], in experiment [3], in experiment [4], in experiment [5] and in experiment [6] was “inactive” each time. The Potency entry in experiment [7], in [8] and in experiment [9] was “inactive” each time.

As for `C[C@H](N)C(=O)N[C@@H](C)C(=O)NC1[C@H]2CN(c3nc4c(cc3F)c(=O)c(C(=O)O)cn4-c3ccc(F)cc3F)C[C@@H]12` (some centres undefined), the Potency entry in [1], in experiment [2], in experiment [3], in experiment [4], in experiment [5] and in experiment [7] was “inactive” throughout. Besides, the Potency result in [8] was “inactive”.
